# Bioassay records as filed in PubChem BioAssay.
# HT1080NT lethal: kills 2HG-producing HT-1080-NT fibrosarcoma cells | HT-1080-NT fibrosarcoma viability, CellTiter-Glo ATP luminescence, 48 h | Potency, µM (doses to about 46.1 µM), for the others: at the top dose activity, negative = less viability, actives largely listed as cytotoxic | 360,000 compounds, 1.6% hits | AID 686970;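 also: NT is the 2HG producing partner of a matched IDH1 knockdown line; potency is read from the fitted curve at half-maximal effect; 0% = DMSO-treated cells and -100% = media-only wells without cells; nearly all actives have a fitted effect of over 55% in size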
#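 Viability of the 2HG-overproducing fibrosarcoma line after 48 hours of compound exposure at 37 degrees C was determined by luminescence with CellTiter-Glo, and concentration-effect curves were then fitted and categorized.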
# IL1B secr inh: inhibitors of inflammasome signaling (IL-1 beta secretion). THP-1 LPS/ATP IL-1B secretion, AlphaLISA, 16 h; stronger effect = lower value. activity change, % at 57.5 µM. 360,000 compounds, 4.7% hits; in the data active = activity change below about -50%; inconclusive = mostly about -30% to -49%
#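 Secreted IL-1B measured by AlphaLISA bead assay after 16 h compound exposure of THP-1 cells; compounds (final up to 57.5 uM) added 1 h before LPS (250 ng/mL) and ATP (1.25 mM) stimulation; lower signal means less secretion.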
# TDP1 cell CPT: growth inhibition of DT40 Tdp1-/-;hTDP1 cells with camptothecin (screen for TDP1 inhibitors); chicken DT40 Tdp1-/-;hTDP1 cells + 20 nM CPT, ATP luminescence, 48 h; Potency, µM (doses to about 46.2 µM), without a hit: at the top dose activity change, negative = growth inhibition, most hits filed as inhibitors; 420,000 compounds, 12% hits; AID 686979; also: potency is read from the fitted curve at half-maximal effect; nearly all actives have a fitted effect of over 55% in size
#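 Chicken DT40 Tdp1-/- cells stably complemented with human TDP1 were seeded at 400 cells/well in medium containing 20 nM camptothecin, exposed to pin-transferred compounds, and grown at 37 °C for at least 48 hr. Viability was read as ATP luminescence.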
# ELG1 DNA repair: inhibitors of ELG1-dependent DNA repair in HEK293T cells | HEK293T ELG1-luciferase reporter, luminescence, 16 h; DNA damage induced by 5-fluorouridine | Potency, µM (top dose mostly 46.1 µM), inactives show top-dose activity change, negative = inhibition, usual class: inhibitors | 330,000 compounds, 2.3% hits; also: potency is read from the fitted curve at half-maximal effect; nearly all actives have a fitted effect of over 55% in size
#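 Overnight (16 hr) co-exposure of 2,000 cells/well to 5-fluorouridine and compound at 37 °C preceded detection. Luciferase was quantified via ONE-Glo luminescence; loss of signal denotes inhibition.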
# DT40 TDP1 no CPT: qHTS for Inhibitors of human tyrosyl-DNA phosphodiesterase 1 (TDP1): qHTS in cells in absence of CPT | DT40 Tdp1-/- hTDP1 cells, no CPT, ATP luminescence, 48 h | Potency, µM (titrated, usually from 46.2 µM), without a hit: at the top dose activity change, negative = growth inhibition, usual class: inhibitors | 420,000 compounds, 15% hits | AID 686978, 2013; also: potency is read from the fitted curve at half-maximal effect; nearly all actives have a fitted effect of over 55% in size
#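 DT40 Tdp1-/-;hTDP1 cells, no CPT (DMSO vehicle only), 400 cells/well; compounds pin-transferred; ≥48 hr, 37 °C; CellTiter-Glo 30 min RT dark, luminescence read.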
# HT1080 IDH1KD tx: toxicity to HT-1080 IDH1 knockdown cells (counter line); HT-1080 IDH1 knockdown viability, ATP luminescence, 48 h; Potency, µM (doses to about 46.1 µM), inactives show at the top dose activity, negative = toxicity, usual class: cytotoxic; 360,000 compounds, 2% hits; AID 686971;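 also: potency is read from the fitted curve at half-maximal effect; 0% = DMSO wells and -100% = cell-free medium wells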
#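 Knockdown cells (IDH1KD HT-1080) received compounds 2 h after plating at 750 cells/well and were kept 48 h at 37 °C in 5% FBS RPMI. A CellTiter-Glo luminescence read gave % activity for curve fitting.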
# Active calls of the source: *; i = inactive; ? = inconclusive; nt = no result given; [ ] = remark or other dose. In the library only some 19% were active in any assay of this set; here they are far more common. Unless noted, calls follow the shape of the dose curve; as a rule, active = well fitted curve in the direction sought with a large enough effect; inconclusive = small, poorly fitted or top-dose-only effect, or another doubt; inactive = no such curve, though single readings can be large; an effect the other way counts as inactive or inconclusive. Unless noted, % is scaled to controls: 0 for no effect and ±100 for the full control effect.
SMILES,HT1080NT lethal,IL1B secr inh,TDP1 cell CPT,ELG1 DNA repair,DT40 TDP1 no CPT,HT1080 IDH1KD tx
Cc1ccc(C(=O)/C=C/c2ccc(-c3ccccc3[N+](=O)[O-])o2)cc1,?,-95.5*,?,1.7%,18.4µM*,-0.8%[9.24 µM]
COc1ccc(S(=O)(=O)c2c(Nc3cccc(C)c3C)sc(C(=O)c3ccccc3)c2N)cc1,nt,nt,2.91µM*,nt,3.26µM*,nt
O=[N+]([O-])c1cc2c(cc1Br)-c1ccccc1C2,-1.0%,36.7,-9.4%,nt,25.9µM*,-14.0%
CCCCC(=O)N(CCC)CCC,8.3%,7.9,7.5%,-0.9%,0.8%,0.4%
Cc1nc2cc(C(=O)OCC(=O)NC34CC5CC(CC(C5)C3)C4)ccc2n1-c1ccccc1,-13.0%,-65.9*,5.8%,-12.7%,?,2.6%
CCOC(=O)[C@]12CCCC=C1N(CCC1=CCCCC1)C(=O)[C@H](CC(=O)NCc1ccccc1)C2,?,-7.7,?,nt,16.4µM*,?
CCN1C(=O)[C@H]2[C@@H](c3ccc(C)cc3)N[C@]3(CCCN(Cc4ccccc4)C3=O)[C@H]2C1=O,-0.4%,-1.0,-16.3%,nt,?,12.0%
COc1ccc(C2(c3ccc(OC)cc3)NC(=O)N(CC(=O)N(C)c3ccccc3)C2=O)cc1,-4.4%,?,?,?,?,-25.2%
O=C(COC(=O)COc1cccc(Br)c1)Nc1ccc(F)cc1F,-0.7%,2.7,-8.3%,7.9%,11.2%,0.7%
CC(=O)Nc1cccc(OCCCOc2ccc([N+](=O)[O-])cc2)c1,2.8%,0.0,13µM*,-25.9%,3.66µM*,-14.8%
Cc1ccc(C)c(N2CCN(C(=O)c3cc(S(=O)(=O)N4CCCC4)cn3C)CC2)c1,-4.7%,-13.6,18.4µM*,-1.3%,20.6µM*,-1.3%
Cc1cnc(CNc2ncncc2-c2cccc(NS(C)(=O)=O)c2)cn1,nt,nt,-5.9%,nt,14.5%,nt
COc1ccccc1NC(=O)Cn1c(=O)n(Cc2cccs2)c(=O)c2cccnc21,nt,nt,20.6µM*,nt,-77.2%,nt
Cc1ccc(CNC(=O)c2ccc(Cn3c(=O)c4ccccc4n(CC(=O)Nc4ccc(C)cc4)c3=O)cc2)cc1,nt,nt,-26.1%,nt,-23.0%,nt
Cc1nn(-c2ccccc2)c(C)c1/C=C1\C(=O)N(C)C(=S)N1C,-18.8%,3.6,?,?,16.4µM*,-20.8%
Cc1ccc(-n2cnc3cc(C(=O)NCc4ccc(F)cc4)ccc32)c(C)c1,nt,nt,20.6µM*,nt,?,nt
COC(=O)C1=CN(c2ccc(F)cc2)C(N)=C(C#N)C1c1ccc(-c2ccccc2)cc1 (configuration not stated),10.3µM*,-17.9,7.31µM*,nt,5.8µM*,10.3µM*
CCCn1c(CCC(=O)Nc2cccc(CC)c2)nc2cccnc21,nt,nt,16.4µM*,nt,?,nt
Cc1cccc(C)c1OCC(O)CN1CCc2ccccc2C1 (configuration not stated),?,11.9,4.61µM*,nt,6.51µM*,?
CCOC(=O)[C@]12CCCC=C1N(CCc1ccc(OC)c(OC)c1)C(=O)[C@H](CC(=O)NCc1ccc(C)o1)C2,15.1%,3.8,13µM*,nt,16.4µM*,5.4%
NC1=NC(=O)/C(=C\c2ccc(-c3ccccc3[N+](=O)[O-])o2)S1,20µM*,nt,11.2µM*,nt,?,?
c1ccc(-c2ccc(-c3cnc4n3CCCCC4)cc2)cc1,?,?,?,?,18.4µM*,?
CCOC(=O)c1c(NC(=O)c2ccc(S(=O)(=O)N3CCC(C)CC3)cc2)sc2c1CCN(C)C2,nt,nt,3.66µM*,nt,3.66µM*,nt
CC(=O)Nc1ccc(OS(=O)(=O)c2ccc([N+](=O)[O-])cc2)cc1,-12.4%,4.3,18.4µM*,-7.1%,16.4µM*,-15.4%
COc1ccc(C(=O)N2CCN(c3ccccn3)CC2)cc1[N+](=O)[O-],22.2%,14.1,-4.4%,?,?,20.1%
SMILES,HT1080NT lethal,IL1B secr inh,TDP1 cell CPT,ELG1 DNA repair,DT40 TDP1 no CPT,HT1080 IDH1KD tx
CCCCn1c(N)c(N(CCC(C)C)C(=O)C2CC(=O)N(c3ccccc3OCC)C2)c(=O)[nH]c1=O (configuration not stated),6.8%,i,-14.6%,-9.0%,-8.0%,-10.4%
N#Cc1cccc(NC(=O)N2CC[C@@]3(CCCN(C(=O)c4cnccn4)C3)C2)c1,nt,nt,?,nt,-7.6%,nt
Cc1ccccc1C(=O)NCC(=O)OCCOc1ccc(C(C)C)c(C)c1,-6.9%,13.1,-18.0%,4.5%,-4.0%,-2.2%
CCC(=O)N1CCc2cc(S(=O)(=O)NC(C(=O)NCc3ccc(OC)cc3)C(C)C)ccc21 (configuration not stated),nt,nt,-17.5%,nt,-3.7%,nt
O=C(Nc1nc2c(F)cccc2s1)c1ccc([N+](=O)[O-])o1,1.4%,-12.2,13µM*,?,16.4µM*,-6.6%
O=Cc1ccccc1OCCCOc1cccc2cccnc12,?,-10.6,4.61µM*,23.4%,2.06µM*,?
CC[N+](C)(C)CC/C=C1/c2ccccc2Sc2ccc(Cl)cc21,10.4%,nt,7.1%,-20.0%,-6.2%,?
COc1ccc(C(=O)C2C(c3ccc(-c4ccccc4[N+](=O)[O-])o3)NC(=O)NC2(O)C(F)(F)F)cc1 (configuration not stated),-1.3%,i,20.6µM*,-25.4%,18.4µM*,9.6%
O=C(CSc1nnc2c(n1)[nH]c1ccccc12)Nc1nncs1,1.7%,20.5,0.0%,0.5%,-4.7%,-11.9%
CCN(CC(=O)Nc1sc2c(c1C#N)CCCC2)Cc1nc2ccccc2c(=O)[nH]1,-22.9%,16.5,0.7%,14.6µM*,-9.3%,-5.0%
CCCN(CCC)S(=O)(=O)c1ccc(N2CCCC2=O)c([N+](=O)[O-])c1,9.4%,1.5,?,?,-1.9%,5.5%
COc1ccc(S(=O)(=O)N(C)C[C@H]2Oc3c(NC(=O)c4ccncc4)cccc3C(=O)N([C@H](C)CO)C[C@@H]2C)cc1,1.0%,-8.9,1.2%,0.0%,2.1%,7.4%
CC(=O)c1cc2c(cc1N/C(=N/S(=O)(=O)c1ccc(C)cc1)c1ccc(F)cc1)OCO2,nt,nt,-29.0%,nt,-27.5%,nt
C=CCNC(=S)Nc1sc2c(c1C(=O)OCC)CCN(C(=O)OCC)C2,-2.7%,-14.0,-20.6%,nt,-25.7%,0.2%
COCCN(C(=O)COC(=O)CCC(=O)c1cccs1)c1c(N)n(Cc2ccccc2)c(=O)[nH]c1=O,-1.8%,8.1,-18.9%,1.5%,-8.3%,0.1%
CCc1ccc2[nH]c3nc(SCc4nnc(-c5ccccc5)o4)nnc3c2c1,8.9%,-9.4,?,-12.5%,?,11.1%
